Sampled rows, rich in hits. Any-hit rate of the full collection: about 19%.
DT40 TDP1 CPT: qHTS for Inhibitors of human tyrosyl-DNA phosphodiesterase 1 (TDP1): qHTS in cells in presence of CPT | hit rate 12% among 420,000 | chicken DT40 Tdp1-/-;hTDP1 cells + 20 nM CPT, ATP luminescence, 48 h | Potency, µM (doses to about 46.2 µM), for inactives: top-dose activity change, negative = growth inhibition, usual class: inhibitors | AID 686979, 2013; note: potency is the fitted concentration of half-maximal effect; nearly all actives have a fitted effect of over 55% in size
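Chicken DT40 Tdp1-/- cells complemented with human TDP1, 400 cells/well, exposed to compounds plus 20 nM camptothecin for at least 48 h at 37 C; viability read as ATP content by CellTiter-Glo luminescence.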
IL1B secr inh: qHTS for Inhibitors of Inflammasome Signaling: IL-1-beta AlphaLISA Primary Screen; activity change, % at 57.5 µM; THP-1 LPS/ATP IL-1B secretion, AlphaLISA, 16 h; active compounds read low; hit rate 4.7% among 360,000; in the data active = activity change below about -50%; inconclusive = mostly about -30% to -49%
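THP-1 cells pretreated 1 hr with compounds (up to 57.5 uM final), then stimulated with LPS (250 ng/mL final) plus ATP (1.25 mM final); secreted IL-1B measured by AlphaLISA after 16 hr, decreased signal indicating inhibition.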
HT1080 IDH1KD tx: qHTS for induction of synthetic lethality in tumor cells producing 2HG: qHTS for the HT-1080-IDH1KD cell line; HT-1080 IDH1 knockdown viability, ATP luminescence, 48 h; Potency, µM (titrated, usually from 46.1 µM), inactives show top-dose activity, negative = toxicity, actives largely listed as cytotoxic; hit rate 2% among 360,000;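 note: potency is the fitted concentration of half-maximal effect; 0% = DMSO wells and -100% = cell-free medium wells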
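After a 2 h attachment period, IDH1KD HT-1080 cells took pin-transferred compound for 48 h at 37 °C; ATP-based luminescence after 10 min room-temperature reagent incubation reported viability.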
TDP1 cell noCPT: qHTS for Inhibitors of human tyrosyl-DNA phosphodiesterase 1 (TDP1): qHTS in cells in absence of CPT; DT40 Tdp1-/- hTDP1 cells, no CPT, ATP luminescence, 48 h; Potency, µM (titrated, usually from 46.2 µM), inactives show at the highest dose activity change, negative = growth inhibition, usual class: inhibitors; hit rate 15% among 420,000; note: potency is the fitted concentration of half-maximal effect; nearly all actives have a fitted effect of over 55% in size
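Chicken DT40 Tdp1-/- cells complemented with human TDP1, screened without camptothecin (DMSO vehicle only), 400 cells/well. Compounds pin-transferred, cells incubated at 37 °C for at least 48 hr. Growth read as ATP-dependent luminescence (CellTiter-Glo, 30 min at RT).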
HT1080-NT tox: qHTS for induction of synthetic lethality in tumor cells producing 2HG: qHTS for the HT-1080-NT fibrosarcoma cell line; HT-1080-NT fibrosarcoma viability, CellTiter-Glo ATP luminescence, 48 h; Potency, µM (top dose mostly 46.1 µM), for inactives: at the top dose activity, negative = less viability, actives largely listed as cytotoxic; hit rate 1.6% among 360,000; AID 686970, 2013;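 note: NT is the 2HG producing partner of a matched IDH1 knockdown line; potency is the fitted concentration of half-maximal effect; 0% = DMSO-treated cells and -100% = media-only wells without cells; nearly all actives have a fitted effect of over 55% in size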
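Viability by CellTiter-Glo luminescence after 48 h compound exposure at 37C of HT-1080-NT cells (750/well, RPMI, 5% FBS). % activity scaled between DMSO wells and medium-only wells, then curve-fitted and categorized by curve class.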
ELG1 repair inh: qHTS screen for small molecules that inhibit ELG1-dependent DNA repair in human embryonic kidney (HEK293T) cells expressing luciferase-tagged ELG1; HEK293T ELG1-luciferase reporter, luminescence, 16 h; DNA damage induced by 5-fluorouridine; Potency, µM (titrated, usually from 46.1 µM), for inactives: at the highest dose activity change, negative = inhibition, hits mostly inhibitors; hit rate 2.3% among 330,000; AID 504467, 2011; note: potency is the fitted concentration of half-maximal effect; nearly all actives have a fitted effect of over 55% in size
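Quantitative HTS, concentration-response format. 2,000 cells/well co-treated with 5-fluorouridine and compound, 16 hr in 5% CO2 at 37 °C; ONE-Glo luminescence read after 30 min.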
Numbers without * were called inactive; ? = inconclusive; . = no result shown; [ ] = remark or other dose. Unless noted, calls come from the whole dose curve; as a rule, active = well fitted curve in the direction sought with a large enough effect; inconclusive = small, poorly fitted or top-dose-only effect, or another doubt; inactive = no such curve, though single readings can be large; an effect the other way counts as inactive or inconclusive. Unless noted, % is set by controls: 0 for no effect and ±100 for the full control effect.

SMILES	DT40 TDP1 CPT	IL1B secr inh	HT1080 IDH1KD tx	TDP1 cell noCPT	HT1080-NT tox	ELG1 repair inh
Cc1c(C(=O)NCc2ccco2)cnn1-c1ncc2c(n1)-c1ccccc1CC2	-6.6%[9.04 µM]	.	.	?	.	.
COc1ccc(Cl)cc1Nc1nc2ccc(C)cc2n2cnnc12	23.1µM*	59.7	19.1%	14.6µM*	14.0%	?
Nc1c(C(=O)NCCc2ccccc2)sc2nc(N3CCOCC3)c3c(c12)CCCC3	16.4µM*	?	-1.2%	23.1µM*	-20.1%	-16.0%
COc1ccc(CNC(=O)C2CCN(c3nnc(-n4c(C)ccc4C)s3)CC2)c(OC)c1	?	.	.	16.4µM*	.	.
Cc1ccc(NNC(=O)c2ccno2)cc1Cl	?	49.3	3.66µM*	10.3µM*	?	-4.9%
CCc1ccc(NC(=O)c2ccc3c(O)c(S(=O)(=O)c4ccccc4)c(=O)[nH]c3c2)cc1	0.9%	.	.	-10.8%	.	.
Cc1cc(C)n2nc(C(=O)OCC(=O)NNC(=O)c3ccccc3)nc2n1	0.4%	9.6	-1.3%	4.1%	-0.1%	28.3%
COC(=O)c1sc(S(=O)(=O)Nc2ccc(Br)cc2)c(C(=O)OC)c1C	?	21.2	-15.6%	-20.3%	-2.3%	-4.3%
Cc1ccccc1CN1C2=NCCN2c2ccccc21	?	-5.3	9.8%	?	-9.0%	-2.9%
CN(C)CCCN(C(=O)c1ccc(S(=O)(=O)N(C)C2CCCCC2)cc1)c1nc2ccc(Br)cc2s1	?	-83.2*	?	?	?	26.4%
COc1cccc(CN(C)C(=O)CNC(=O)c2sc3ccccc3c2Cl)c1OC	?	-50.9*	-16.8%	?	-3.7%	-29.9%
Cc1ccc2[nH]c(=O)c(CN(CCO)Cc3nnnn3Cc3ccco3)cc2c1	-28.6%	.	.	?	.	.
O=C(Nc1c2c(nn1-c1ccc(Cl)cc1)CS(=O)(=O)C2)c1cccc(F)c1	20.6µM*	.	.	18.4µM*	.	.
COc1ccc(NC(=O)c2[nH]c(C)c(C(C)=O)c2C)cc1Cl	2.06µM*	-8.1	-14.5%	?	-16.4%	?
COc1ccc(C(=O)CC(=O)C(=O)Nc2ccccc2Cl)cc1	13µM*	43.1	4.6%	10.3µM*	-15.1%	-13.5%
COc1ccc(NC(=O)NCc2ccc(Cl)cc2)cc1	-20.5%	14.0	7.4%	9.4%	-2.0%	7.3%
Cc1ccc2nc(SCC(=O)c3c[nH]c4ccccc34)[nH]c2c1	-1.6%	-18.8	-21.0%	?	?	-10.6%
C=C1C(=O)[C@@]23[C@H](O)C[C@@H]4C(C)(C)CC[C@H](O)[C@@]4(C)[C@@H]2CC[C@@H]1[C@H]3O	1.03µM*	?	13µM*	0.82µM*	14.6µM*	6.51µM*
COc1cccc(OC)c1OCCNC[C@@H]1COc2ccccc2O1	26.6µM*	.	.	26.6µM*	.	.
ONC(=Nc1ccccc1)c1ccc(Cl)cc1	-9.0%	-24.5	5.2%	1.3%	4.7%	14.0%
CCOc1ccc(CNS(=O)(=O)c2ccc(-c3coc(C)n3)cc2)cc1OC	7.31µM*	.	.	14.6µM*	.	.
CSc1ccc(CN2CCc3c([nH]c4ccccc34)C2)cc1	-29.9%	-73.4*	-17.9%	?	-22.5%	-10.5%
COC(=O)[C@@]1(Cc2ccc(F)cc2)[C@H]2c3cc(C(=O)N(C)C)n(Cc4ccccn4)c3C[C@H]2CN1C(=O)c1ccccc1	?	0.4	-3.1%	?	-2.6%	?
CCCn1c(N)c(C(=O)COc2ccc(Br)cc2F)c(=O)n(C)c1=O	14.6µM*	10.4	-7.5%	?	-10.5%	?
Cc1cc(F)ccc1S(=O)(=O)Nc1ccccc1C(=O)Nc1ncn[nH]1	-15.6%	14.9	-4.4%	-26.3%	-0.7%	-2.8%
SMILES	DT40 TDP1 CPT	IL1B secr inh	HT1080 IDH1KD tx	TDP1 cell noCPT	HT1080-NT tox	ELG1 repair inh
Cc1cn(-c2cccnc2)c(C)c1CNC[C@H]1O[C@@H](n2cnc3c(N)ncnc32)[C@H](O)[C@@H]1O	18.4µM*	27.6	0.1%	9.2µM*	4.6%	17.9%
COc1ccc(C(=O)CSc2nnc3n2CCCN3C(=O)Nc2ccccc2)cc1	?	-9.0	9.2%	?	19.0%	3.3%
CC1=C(C(=O)N(C)C)CC(CC(=O)NCCCN(C)C)C(=O)N1CCC1=CCCCC1 (stereo not drawn)	-6.4%	30.1	10.1%	5.4%	1.9%	.
Oc1ccc(NCc2cccc(OCc3ccccc3)c2)cc1	14.6µM*	57.5	?	20.6µM*	?	-8.9%
CNC(=O)c1cc(Oc2ccc(NC(=O)Nc3ccc(Cl)c(C(F)(F)F)c3)cc2)ccn1	20.6µM*	-102.2*	?	23.1µM*	?	?
CCOC(=O)c1c(C)[nH]c(C)c1S(=O)(=O)N(C)CC(=O)NCc1ccc(F)cc1	-0.8%	53.4	1.1%	4.9%	-0.5%	0.1%
CCN(CCn1cccn1)C(=O)C1CCC(=O)N(CC2CCCCC2)C1 (stereo not drawn)	4.9%	35.4	2.7%	16.8%	4.6%	15.8%
CC(N)=Nc1ccc([N+](=O)[O-])cc1	-10.3%	5.8	13.1%	-2.8%	19.3%	17.0%
CC(C)Oc1cccc(C(=O)C2CCCN(Cc3ccc(Oc4ncccn4)cc3)C2)c1 (stereo not drawn)	4.7%	-20.6	-28.4%	?	?	-18.6%
CN(CC(=O)Nc1ccc(S(=O)(=O)N2CCCC2)cc1)CC(=O)Nc1ccc(F)c(F)c1F	-0.4%	3.4	-22.4%	?	-23.1%	?
COC(=O)c1ccc(C(C(=O)NC2CCCCC2)N(CCc2ccccc2)C(=O)Cc2cccs2)cc1 (stereo not drawn)	5.17µM*	19.1	20.5%	6.51µM*	8.2%	2.0%
COc1ccc(C2=C(C(C)=O)Sc3nnc(-c4ccccc4)n3N2C(C)=O)cc1	?	.	.	-5.1%	.	.
COc1cc2cc(C(=O)N3CCN(Cc4ccc5c(c4)OCO5)CC3)c(=O)oc2cc1OC	-0.5%	24.6	10.7%	-4.2%	0.2%	4.6%
CSc1cccc(NC(=O)Nc2nc3c(C)cccc3s2)c1	?	-21.8	0.9%	?	-3.5%	0.2%
